From PubChem BioAssay AID1159580 (chemical genetic matrix, 2015)
Among all 5,500 compounds or so, about 2,000 (36%) were called active. Inconclusive results (about 18%) are left out. This is one part of the list. Values without a mark were called inactive. Cut-off read from the data, not from the text of the source: active = normalized growth mostly below about 0.91 (no sharp cut-off); inconclusive = no clear call, values can overlap the other calls; inactive = mostly above about 0.92.

Test: chemical genetic growth profiling, strain panel (AID 1159580);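 note: tested at 20 µM; growth read once vehicle control cultures reached saturation at 30 °C; 1 = growth at the plate median or of vehicle wells; lower values mean less growth of the strain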
Conditions: growth OD
[1] = S. cerevisiae deletion strains, locus YAL013W, strain DEP1, stronger effect = lower value
[2] = S. cerevisiae deletion strains, locus YBR229C, strain ROT2, stronger effect = lower value
[3] = S. cerevisiae deletion strains, locus YDL101C, strain DUN1, stronger effect = lower value
[4] = S. cerevisiae deletion strains, locus YDR150W, strain NUM1, stronger effect = lower value
[5] = S. cerevisiae deletion strains, locus YEL061C, strain CIN8, stronger effect = lower value
[6] = S. cerevisiae deletion strains, locus YGR078C, strain PAC10, stronger effect = lower value
[7] = S. cerevisiae deletion strains, locus YGR229C, strain SMI1, stronger effect = lower value
[8] = S. cerevisiae deletion strains, locus YHR030C, strain SLT2, stronger effect = lower value
[9] = S. cerevisiae deletion strains, locus YHR087W, strain rtc3, stronger effect = lower value
[10] = S. cerevisiae deletion strains, locus YJR043C, strain POL32, stronger effect = lower value
[11] = S. cerevisiae deletion strains, locus YJR075W, strain HOC1, stronger effect = lower value
[12] = S. cerevisiae deletion strains, locus YLR039C, strain RIC1, stronger effect = lower value
[13] = S. cerevisiae deletion strains, locus YLR058C, strain SHM2 (second series), stronger effect = lower value
[14] = S. cerevisiae deletion strains, locus YLR085C, strain ARP6, stronger effect = lower value
[15] = S. cerevisiae deletion strains, locus YLR262C, strain YPT6, stronger effect = lower value
[16] = S. cerevisiae deletion strains, locus YML094W, strain GIM5, stronger effect = lower value
[17] = S. cerevisiae deletion strains, locus YMR219W, strain ESC1, stronger effect = lower value
[18] = S. cerevisiae deletion strains, locus YMR263W, strain SAP30, stronger effect = lower value
[19] = S. cerevisiae deletion strains, locus YNL153C, strain GIM3, stronger effect = lower value
[20] = S. cerevisiae deletion strains, locus YNL298W, strain CLA4 (second series), stronger effect = lower value
[21] = S. cerevisiae deletion strains, locus YNL322C, strain KRE1, stronger effect = lower value
[22] = S. cerevisiae deletion strains, locus YNR030W, strain Alg12, stronger effect = lower value
[23] = S. cerevisiae deletion strains, locus YPL055C, strain LGE1, stronger effect = lower value
[24] = S. cerevisiae deletion strains, locus YPL241C, strain CIN2, stronger effect = lower value
[25] = S. cerevisiae deletion strains, locus YPR135W, strain CTF4, stronger effect = lower value
[26] = S. cerevisiae deletion strains, locus YHR079C, strain IRE1, stronger effect = lower value
[27] = S. cerevisiae deletion strains, locus YJL095W, strain BCK1, stronger effect = lower value
[28] = S. cerevisiae deletion strains, locus YJR066W, strain TOR1, stronger effect = lower value
[29] = S. cerevisiae deletion strains, locus YLR113W, strain HOG1, stronger effect = lower value
[30] = S. cerevisiae deletion strains, locus YNL183C, strain NPR1, stronger effect = lower value
[31] = S. cerevisiae deletion strains, locus YOR231W, strain MKK1, stronger effect = lower value
[32] = S. cerevisiae deletion strains, locus YPL256C, strain CLN2, stronger effect = lower value

Question: Which results are given for Cc1cccc(NC(=S)NCc2ccncc2)c1?
Answer: normalized growth [1]: 1; normalized growth [2]: 1; normalized growth [3]: 0.988; normalized growth [4]: 1; normalized growth [5]: 1.01; normalized growth [6]: 1.01; normalized growth [7]: 0.992; normalized growth [8]: 0.857; normalized growth [9]: 0.99; normalized growth (S. cerevisiae deletion strains, locus YJL187C, strain SWE1, stronger effect = lower value): 1.02; normalized growth [10]: 1; normalized growth [11]: 0.987; normalized growth [12]: 1.01; normalized growth [13]: 1.01; normalized growth [14]: 0.88; normalized growth [15]: 1.01; normalized growth [16]: 0.974; normalized growth [17]: 1.01; normalized growth [18]: 0.981; normalized growth [19]: 0.993; normalized growth [20]: 1.01; normalized growth [21]: 1.01; normalized growth [22]: 1.03; normalized growth [23]: 1.03; normalized growth [24]: 0.998; normalized growth [25]: 0.928; normalized growth (S. cerevisiae strains, strain wild type, stronger effect = lower value): 0.997

Question: Which normalized growth [1] does the source give for S=C(NCc1cccnc1)Nc1ccccc1Cl here?
Answer: The normalized growth was 0.987.

Question: And the normalized growth [2]?
Answer: Its normalized growth is 1.

Question: And the normalized growth (S. cerevisiae deletion strains, locus YCL061C, strain MRC1, stronger effect = lower value)?
Answer: Its normalized growth is 0.988.

Question: What about the normalized growth [3] of the same molecule?
Answer: The normalized growth was 0.989.

Question: And the normalized growth [4]?
Answer: The normalized growth was 0.953.

Question: And the normalized growth [5]?
Answer: The normalized growth was 0.975.

Question: What about the normalized growth [6] of the same molecule?
Answer: The normalized growth was 0.989.

Question: And the normalized growth [7]?
Answer: Its normalized growth is 0.991.

Question: What about the normalized growth [8] of the same molecule?
Answer: The normalized growth was 0.538 (active).

Question: And the normalized growth [9]?
Answer: Its normalized growth is 1.01.

Question: What about the normalized growth [10] of the same molecule?
Answer: The normalized growth was 0.984.

Question: What about the normalized growth [11] of the same molecule?
Answer: Its normalized growth is 1.02.

Question: What about the normalized growth [12] of the same molecule?
Answer: Its normalized growth is 0.939.

Question: What about the normalized growth [13] of the same molecule?
Answer: Its normalized growth is 0.987.

Question: And the normalized growth [14]?
Answer: The normalized growth was 0.584 (active).

Question: And the normalized growth [15]?
Answer: Its normalized growth is 0.982.

Question: What about the normalized growth [16] of the same molecule?
Answer: Its normalized growth is 0.953.

Question: And the normalized growth [17]?
Answer: Its normalized growth is 0.992.

Question: And the normalized growth [18]?
Answer: The normalized growth was 0.968.

Question: And the normalized growth (S. cerevisiae deletion strains, locus YNL128W, strain TEP1, stronger effect = lower value)?
Answer: The normalized growth was 0.994.

Question: What about the normalized growth [19] of the same molecule?
Answer: The normalized growth was 0.98.

Question: And the normalized growth [20]?
Answer: Its normalized growth is 0.959.

Question: What about the normalized growth [21] of the same molecule?
Answer: Its normalized growth is 1.

Question: And the normalized growth [22]?
Answer: The normalized growth was 0.987.

Question: What about the normalized growth (S. cerevisiae deletion strains, locus YOL006C, strain TOP1, stronger effect = lower value) of the same molecule?
Answer: Its normalized growth is 1.

Question: And the normalized growth [23]?
Answer: Its normalized growth is 0.961.

Question: What about the normalized growth [24] of the same molecule?
Answer: The normalized growth was 0.97.

Question: And the normalized growth [25]?
Answer: The normalized growth was 0.745.

Question: For O=P(O)(O)C(O)(Cc1cccnc1)P(=O)(O)O, which normalized growth [8] is on record?
Answer: The normalized growth was 0.969.

Question: And the normalized growth [26]?
Answer: The normalized growth was 0.963.

Question: And the normalized growth [27]?
Answer: The normalized growth was 0.969.

Question: What about the normalized growth [28] of the same molecule?
Answer: The normalized growth was 0.936.

Question: And the normalized growth [29]?
Answer: Its normalized growth is 0.919.

Question: What about the normalized growth [30] of the same molecule?
Answer: The normalized growth was 0.897.

Question: And the normalized growth [31]?
Answer: The normalized growth was 0.966.

Question: And the normalized growth [32]?
Answer: The normalized growth was 0.933.

Question: What does the source list for O=S(=O)(NC(=S)Nc1ccc(Cl)c(Cl)c1)c1ccccc1?
Answer: normalized growth (S. cerevisiae deletion strains, locus YAR019C, strain CDC15, stronger effect = lower value): 1.01; normalized growth (S. cerevisiae deletion strains, locus YBL105C, strain PKC1, stronger effect = lower value): 1.01; normalized growth (S. cerevisiae deletion strains, locus YBR135W, strain CKS1, stronger effect = lower value): 0.997; normalized growth (S. cerevisiae deletion strains, locus YBR136W, strain MEC1, stronger effect = lower value): 1; normalized growth (S. cerevisiae deletion strains, locus YBR160W, strain CDC28, stronger effect = lower value): 1; normalized growth (S. cerevisiae deletion strains, locus YDL017W, strain CDC7, stronger effect = lower value): 1.01; normalized growth (S. cerevisiae deletion strains, locus YDL028C, strain MPS1, stronger effect = lower value): 1; normalized growth [3]: 1.01; normalized growth (S. cerevisiae deletion strains, locus YDL108W, strain KIN28, stronger effect = lower value): 1; normalized growth (S. cerevisiae deletion strains, locus YDL132W, strain cdc53, stronger effect = lower value): 0.993; normalized growth (S. cerevisiae deletion strains, locus YDL214C, strain PRR2, stronger effect = lower value): 1.02; normalized growth (S. cerevisiae deletion strains, locus YDR052C, strain DBF4, stronger effect = lower value): 1.01; normalized growth (S. cerevisiae deletion strains, locus YDR054C, strain cdc34, stronger effect = lower value): 1.01; normalized growth (S. cerevisiae deletion strains, locus YDR226W, strain ADK1, stronger effect = lower value): 0.991; normalized growth (S. cerevisiae deletion strains, locus YDR477W, strain SNF1, stronger effect = lower value): 1.02; normalized growth (S. cerevisiae deletion strains, locus YER123W, strain YCK3, stronger effect = lower value): 1; normalized growth (S. cerevisiae deletion strains, locus YER133W, strain GLC7, stronger effect = lower value): 1.01; normalized growth (S. cerevisiae deletion strains, locus YFL009W, strain cdc4, stronger effect = lower value): 1.01; normalized growth (S. cerevisiae deletion strains, locus YFL029C, strain CAK1, stronger effect = lower value): 1; normalized growth (S. cerevisiae deletion strains, locus YFR003C, strain YPI1, stronger effect = lower value): 1; normalized growth (S. cerevisiae deletion strains, locus YFR019W, strain FAB1, stronger effect = lower value): 1; normalized growth (S. cerevisiae deletion strains, locus YFR028C, strain CDC14, stronger effect = lower value): 1; normalized growth (S. cerevisiae deletion strains, locus YGR040W, strain KSS1, stronger effect = lower value): 1.01; normalized growth (S. cerevisiae deletion strains, locus YGR052W, strain FMP48, stronger effect = lower value): 1.12; normalized growth (S. cerevisiae deletion strains, locus YGR092W, strain DBF2, stronger effect = lower value): 0.988; normalized growth [8]: 1.1; normalized growth [26]: 1; normalized growth (S. cerevisiae deletion strains, locus YHR082C, strain KSP1, stronger effect = lower value): 1.09; normalized growth (S. cerevisiae deletion strains, locus YHR205W, strain SCH9, stronger effect = lower value): 0.995; normalized growth (S. cerevisiae deletion strains, locus YIL147C, strain SLN1, stronger effect = lower value): 1; normalized growth [27]: 1.05; normalized growth (S. cerevisiae deletion strains, locus YJL128C, strain PBS2, stronger effect = lower value): 0.995; normalized growth (S. cerevisiae deletion strains, locus YJL157C, strain FAR1, stronger effect = lower value): 1.01; normalized growth (S. cerevisiae deletion strains, locus YJR016C, strain ILV3, stronger effect = lower value): 0.995; normalized growth (S. cerevisiae deletion strains, locus YJR066W, strain TOR1 (second series), stronger effect = lower value): 0.992; normalized growth [28]: 1.13; normalized growth (S. cerevisiae deletion strains, locus YKL048C, strain ELM1, stronger effect = lower value): 1.02; normalized growth (S. cerevisiae deletion strains, locus YKL067W, strain YNK1, stronger effect = lower value): 0.995; normalized growth (S. cerevisiae deletion strains, locus YKL101W, strain HSL1, stronger effect = lower value): 1; normalized growth (S. cerevisiae deletion strains, locus YKL193C, strain SDS22, stronger effect = lower value): 1; normalized growth (S. cerevisiae deletion strains, locus YKL203C, strain TOR2, stronger effect = lower value): 1.07; normalized growth [29]: 1.03; normalized growth (S. cerevisiae deletion strains, locus YLR133W, strain CKI1, stronger effect = lower value): 1.01; normalized growth (S. cerevisiae deletion strains, locus YLR403W, strain SFP1, stronger effect = lower value): 1.02; normalized growth (S. cerevisiae deletion strains, locus YML070W, strain DAK1, stronger effect = lower value): 0.999; normalized growth (S. cerevisiae deletion strains, locus YMR001C, strain CDC5, stronger effect = lower value): 1; normalized growth (S. cerevisiae deletion strains, locus YMR205C, strain PFK2 (second series), stronger effect = lower value): 1; normalized growth (S. cerevisiae deletion strains, locus YMR277W, strain FCP1, stronger effect = lower value): 1; normalized growth (S. cerevisiae deletion strains, locus YNL006W, strain LST8, stronger effect = lower value): 0.984; normalized growth (S. cerevisiae deletion strains, locus YNL020C, strain ARK1, stronger effect = lower value): 1; normalized growth (S. cerevisiae deletion strains, locus YNL161W, strain CBK1, stronger effect = lower value): 0.996; normalized growth [30]: 0.986; normalized growth (S. cerevisiae deletion strains, locus YNL207W, strain RIO2, stronger effect = lower value): 1.01; normalized growth (S. cerevisiae deletion strains, locus YNL222W, strain SSU72, stronger effect = lower value): 0.995; normalized growth (S. cerevisiae deletion strains, locus YNL307C, strain MCK1 (second series), stronger effect = lower value): 0.987; normalized growth (S. cerevisiae deletion strains, locus YOL078W, strain AVO1, stronger effect = lower value): 1; normalized growth (S. cerevisiae deletion strains, locus YOL136C, strain PFK27, stronger effect = lower value): 1; normalized growth (S. cerevisiae deletion strains, locus YOR061W, strain CKA2, stronger effect = lower value): 1.02; normalized growth (S. cerevisiae deletion strains, locus YOR119C, strain RIO1, stronger effect = lower value): 1.13; normalized growth [31]: 1.02; normalized growth (S. cerevisiae deletion strains, locus YOR329C, strain SCD5, stronger effect = lower value): 1.01; normalized growth (S. cerevisiae deletion strains, locus YPL031C, strain PHO85, stronger effect = lower value): 1.02; normalized growth (S. cerevisiae deletion strains, locus YPL153C, strain RAD53, stronger effect = lower value): 1; normalized growth (S. cerevisiae deletion strains, locus YPL204W, strain HRR25, stronger effect = lower value): 0.999; normalized growth (S. cerevisiae deletion strains, locus YPL209C, strain IPL1, stronger effect = lower value): 0.996; normalized growth [32]: 1.01; normalized growth (S. cerevisiae deletion strains, locus YPR025C, strain CCL1, stronger effect = lower value): 0.998; normalized growth (S. cerevisiae deletion strains, locus YPR106W, strain ISR1, stronger effect = lower value): 1.01; normalized growth (S. cerevisiae deletion strains, locus YPR111W, strain DBF20, stronger effect = lower value): 0.994; normalized growth (S. cerevisiae deletion strains, strain NNK1, stronger effect = lower value): 1; normalized growth (S. cerevisiae deletion strains, strain TSCII, stronger effect = lower value): 0.999
